PubChem BioAssay AID1578 (Sanford-Burnham Center for Chemical Genomics, 2009)
Hit rate of the full screen: of about 290,000 compounds, about 3,000 (1%) were called active. For the sample, actives were picked, then their nearest neighbours and some compounds at random. A number with no mark means an inactive call. No stated cut-off is given here; in the data, active means inhibition mostly above about 36% (no sharp cut-off); inactive means mostly below about 34%.

Assay: NOD1 signaling inhibitors, primary screen, cell-based, luminescence, uHTS (AID 1578);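 further: HEK-293T reporter cells stimulated with the NOD1 agonist gamma-tri-DAP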
Settings: NOD1-driven NF-kB luciferase reporter cells, at 4 µM, active compounds read high

SMILES	inhibition
C(=N\Nc1nc2ccccc2[nH]1)/c1ccc2ncccc2c1	18.6%
COc1ccccc1CNCc1cccc(Oc2ccccc2)c1	-7.9%
COc1ccc(/C=C(\NC(=O)c2ccc(Cl)cc2)C(=O)NCCCn2ccnc2)cc1OC	18.2%
COc1cccc(N(C(=O)c2ccco2)C(C(=O)NC2CCCC2)c2ccc(N(C)C)cc2)c1 (stereo unspecified)	-6.7%
Oc1ccc(Br)cc1-c1ccnn1-c1ccccc1	82.1% (active)
Cc1ccc(S(=O)(=O)N2CCN=C2SCc2ccccc2)cc1	-1.7%
COc1cccc(-n2c(Cn3nc(C(F)(F)F)cc3C)n[nH]c2=S)c1	2.3%
CC(C)(C)N=C1NN=C(c2cc3ccccc3o2)CS1	-38.4%
O=C(CSC(=S)N1CCCCC1)Nc1nc(-c2ccccc2)c(-c2ccccc2)o1	9.9%
Cc1ccc(C(=O)N2CCN(c3ccccc3)CC2)cc1S(=O)(=O)N1CCCC1	3.9%
COc1ccc(CC(=O)Nc2ccccc2NC(=O)Cc2ccc(OC)cc2)cc1	-7.4%
COc1cccc(N2C(=O)N(c3ccccc3Cl)C3CS(=O)(=O)CC32)c1 (stereo unspecified)	-14.5%
O=Cc1c(C(=O)O)n(CC(=O)O)c2ccccc12	-37%
S=C(NCc1ccc(Cl)cc1)NN1CCOCC1	-24.6%
CCn1c(SCC(=O)N/N=C(\C)c2ccncc2)nnc1-c1ccccc1	58.5% (active)
CC(=O)c1ccccc1NC(=O)COC(=O)/C(=C/c1ccccc1)n1nnnc1C	-8%
O=C(CCc1nnc(CCC2CCCCC2)o1)NCCc1ccccn1	-21.2%
C=CCc1cc(Cl)ccc1OCCOCCNCCOC	-24.9%
CNC(=O)C1CCN(S(=O)(=O)c2c(C)noc2/C=C/N(C)C)CC1	-22.5%
O=C(N/N=C/c1ccccn1)c1ccc([N+](=O)[O-])cc1	67.9% (active)
CCOc1cc(Br)cc(/C=C2\SC(=Nc3ccccc3)NC2=O)c1O	-86.1%
COc1ccc(OC)c(NC(=O)CNC(=O)Cn2ccc3ccccc3c2=O)c1	-4%
O=C(Nc1nc2ccccc2n1CCOc1ccccc1)c1ccco1	35.8%
Cc1cccc(Cc2cnc(NC(=O)c3ccc(C)o3)s2)c1	-34.8%

SMILES	inhibition
O=C(Nc1ccc(Cl)cc1)Nc1cccnc1	-14.9%
Cc1ccc(/C=C2\C(=O)Nc3ccccc32)o1	-9.5%
O=[N+]([O-])c1cc2c(cc1/C=N/Nc1nc(Nc3ccccc3)nc(N3CCCCC3)n1)OCO2	-23%
O=C(NCc1ccccc1)C1=C[C@@H](C2CC2)C[C@@H](OCCCCO)O1	-27.5%
Cc1ccc(OCC(=O)Nc2ccc(N3CCN(C(=O)c4ccco4)CC3)cc2)cc1C	-9.9%
CC(NS(=O)(=O)c1ccc(Br)cc1)c1ccccc1 (stereo unspecified)	-16.8%
COc1ccccc1OC(=O)C1CC(=O)N(c2ccc(Cl)cc2)C1 (stereo unspecified)	-7.8%
COc1ccc(CCNC(=O)C(=O)NCC2OCCN2C(=O)c2ccc(Cl)cc2)cc1OC (stereo unspecified)	-3.4%
CCOC(=O)/C(=C/c1ccc(OC(=O)c2ccccc2)cc1)C(C)=O	-13.5%
Cc1cccc(COCC(CC(C)C)N2CCN(C(=O)c3ccc(C(F)(F)F)cc3)CCC2=O)c1 (stereo unspecified)	-5.2%
Cc1nc2sc3c(NCc4ccco4)ncnc3c2c2c1COC(C)(C)C2	20.3%
Oc1ccc(Br)cc1C=Nc1ccc2c3c(cccc13)CC2	101% (active)
O=C(CSc1nc(-c2ccccc2)c(-c2ccccc2)[nH]1)Nc1ccc2c(c1)OCO2	-5.7%
CCOC(=O)NC(C(Cl)(Cl)Cl)S(=O)(=O)c1ccccc1 (stereo unspecified)	5%
COc1ccccc1NC(=O)/C=C/c1ccc(OC)c(S(=O)(=O)N2CCOCC2)c1	-9.3%
CCOC(=O)c1c(C)[n+]([O-])c2ccc3c(non3O)c12	-24.8%
COc1ccc(-c2nnc3n2N=C(C)CS3)cc1	8.4%
COC(=O)c1cccc(NC(=O)Cc2ccc(OC)cc2)c1C	-11.4%
CC1=CC(C)(C)Nc2ccc(OC(=O)CN3C(=O)c4ccccc4C3=O)cc21	21.8%
O=C(OCc1ccccc1)c1cccnc1Cl	-18.1%
O=C(O)CCCN1C(=O)/C(=C/C=C/c2ccco2)SC1=S	23.3% (active)
CCN(CC)c1ccc(S(=O)(=O)N2CCOCC2)cc1NC(=O)CN1CCN(Cc2ccccc2)CC1	-3.8%
CN1CCN(c2ccc(NC(=O)c3ccco3)cc2Cl)CC1	-46.7%
CNC(=S)N/N=C/c1cn(Cc2ccc(F)cc2)c2ccccc12	-6.2%

SMILES	inhibition
Cc1nn(Cc2ccc(F)cc2)c(C)c1NC(=O)CCCn1nc([N+](=O)[O-])cc1C	-34.8%
Cc1ccc2ncnc(Nc3cccc([N+](=O)[O-])c3)c2c1	13.8%
CC1CCc2nc3ccccc3c(C(=O)OCC(=O)N(C)C3CCS(=O)(=O)C3)c2C1 (stereo unspecified)	-19.9%
Cc1ccccc1C(=O)N1CCC(C(N)=O)CC1	24.1%
COc1cc(NC(=O)CSc2nnc(-c3cc(C)on3)o2)cc(OC)c1	9.9%
CCN(CC)C(=O)c1ccc(-c2nnc(Nc3ccc(O)cc3)c3ccccc23)cc1	43%
COc1ccc(-c2cc(=O)oc3cc(OCC(C)=O)ccc23)cc1	-12.9%
CCCN(CCC)C(=O)c1c(NC(=O)CC)sc2c1CCCCC2	50.3% (active)
CC(C)Cn1c(N)c(C(=O)COC(=O)c2ccc(O)cc2)c(=O)n(C)c1=O	-0.8%
CN1CCC(OC(=O)Cc2ccc(Cl)cc2)CC1	-12.1%
CCOc1ccc(-c2nnc(NC(=O)Cc3ccc(OC)cc3)o2)cc1	-18.3%
COc1cc(CNC2CCCCCCC2)ccc1OCC(N)=O	-34.5%
O=C(CSc1cccc2cccnc12)OCC(=O)c1ccc(Br)cc1	3.3%
Cc1cccnc1Nc1ncnc(N)c1[N+](=O)[O-]	-32%
COc1ccccc1-n1nnnc1S(=O)(=O)Cc1ccc(Cl)cc1	102%
CCC(C)(C)NC(=O)CN(C(=O)CNS(=O)(=O)c1ccc(F)cc1)c1ccc2c(c1)OCCO2	-13%
O=C1/C(=C/c2ccc([N+](=O)[O-])cc2)C=C(c2ccccc2)N1c1ccccc1	-31.4%
COC(=O)c1cccc(NC(=O)Cn2nnc3ccccc32)c1	-17.8%
CCCC(=O)NCCc1nc2ccccc2n1CCC	-14.2%
Cc1nc2c(ccc3nc(NC(=O)Cc4cccc5ccccc45)sc32)s1	-33%
O=[N+]([O-])c1cccc(S(=O)(=O)Nc2ccc(S(=O)(=O)N3CCCC3)cc2)c1	-4%
CC(C)OC(=O)c1cc2c(=O)[nH]c(C(Cl)(Cl)Cl)nc2o1	-25.8%
Oc1ccc2ccccc2c1N=Nc1nccs1	106% (active)
CCCC(=O)C1=C(O)C(C(=O)OC)C(C)(C)CC1=Nc1ccccc1 (stereo unspecified)	-9.6%

SMILES	inhibition
CC(C(=O)NC1CCCC1)N(C(=O)Cn1nnc(-c2ccc(F)cc2)n1)c1ccccc1F (stereo unspecified)	82.7% (active)
Cc1ccc(/C=N/NC(=O)CNC(=O)c2ccc(S(=O)(=O)N3CCCC3)cc2)o1	-10.1%
COc1ccccc1N(C(=O)CCl)c1cn(C(C)=O)c2ccccc12	93% (active)
CC(C)Cc1ccc(C(C)C(=N)N)cc1 (stereo unspecified)	43% (active)
O=C1C2C3C=CC(CO)(O3)C2C(=O)N1c1ccc(-c2ccccc2)cc1 (stereo unspecified)	35.6%
CCOc1ccc(-c2nc(CSCC(=O)N3CCN(C(=O)c4ccco4)CC3)c(C)o2)cc1	-28.8%
COc1cc(/C=C(/C(=O)c2cccs2)c2nc3ccccc3[nH]2)cc(OC)c1O	98.8% (active)
CN1CCN(/N=C/c2ccc(N(C)c3ccccc3)cc2)CC1	-6.9%
N#Cc1c(NC(=O)c2ccccc2)sc2c1CCC2	-29.6%
COP(=O)(OC)C(Nc1ccc(Cl)cc1)c1ccccc1 (stereo unspecified)	-7.2%
COc1ccc(-c2nc(-c3ccccn3)no2)cc1	99% (active)
O=C(NCc1ccc2c(c1)OCO2)c1nc(S(=O)(=O)Cc2ccccc2)ncc1Cl	16.2%
Cc1nc(CN(C)C(=O)c2cc(COc3c(F)cccc3F)on2)cs1	-40.5%
CN1CCN(c2nc(-c3cccc([N+](=O)[O-])c3)nc3ccccc23)CC1	-0.7%
COc1ccc(CSc2nc(CSC)cc(N3CCOCC3)n2)cc1	7.8%
COc1ccc(C2NC(=S)NC(O)(C(F)(F)F)C2C(=O)c2cccs2)cc1 (stereo unspecified)	-33.8%
Cc1cccc(CCNC(=O)CNS(=O)(=O)c2ccc3nc(C)sc3c2)c1	12.4%
O=C(CCCn1cnc2ccccc2c1=O)Nc1ccccc1F	-9.5%
CCOC1(OCC)N=C(N)C2(C#N)C(c3ccc(NC(C)=O)cc3)C12C#N (stereo unspecified)	-12.4%
Oc1[nH]c2ccc(Br)cc2c1N=NC(=S)N1CCOCC1	99% (active)
Cc1ccc(N2C(S)=C(C#N)C(=O)NC2c2ccco2)cc1 (stereo unspecified)	-33.2%
O=C(O)CN1C(=O)/C(=C/c2ccc(SCc3ccccc3)o2)SC1=S	-39.2%
CCN1C(=O)/C(=c2\o/c(=C3\C=Cc4ccccc4N3CC)c(=O)n2CC)SC1=S	4.4%
CN(CC(=O)N1CCN(c2ccc(F)cc2)CC1)S(=O)(=O)c1ccc2c(c1)c(=O)n(C)c(=O)n2C	-11.7%
